This is part of a sample that, as a whole, favours compounds with a hit. Of some 83,000 tested, about 20% had one in any assay.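 In brief: 96-well plates, 48 h treatment, single concentration, percent growth endpoint.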 The source made the active and inactive calls. Rule for the calls: active = growth percent below 10; inactive = the rest.
These molecules were tested on HL-60(TB) leukemia (assay: NCI-60 one-dose screen, 48 h (100 = growth as untreated, 0 = no growth, -100 = all killed)). Details: 10 µM unless noted.

With `COc1ccc(C2C3=C(COC3=O)N(CCO)c3cc4c(cc32)CCC4)cc1OC` (centres undefined) as the molecule, how does the growth read?
Its growth is 0.0588% (active).

With `COc1ccc2c(c1)N(Cc1ccc(Cl)cc1)CCC2N1CCCC1=O` (centres undefined) as the molecule, how does the growth read?
The growth was 53.9% (inactive).

With `ClCc1cccc(CSc2ncnc3c2ncn3Cc2cccc(CCl)c2)c1` as the molecule, how does the growth read?
The growth was 23.7% (inactive).

With `CCCN1CN2C(=O)N3CN(CCC)CN4C(=S)N(C1)C2C34` (centres undefined) as the molecule, how does the growth read?
The growth was 95% (inactive).

With `C#CCOc1cccc(-c2ncc3cc(NC(=O)CCl)ccc3n2)c1` as the molecule, how does the growth read?
Its growth is 14.3% (inactive).

`CCN(CC)CCCN1C(=O)c2c(c(C)c3c(oc4ccc(OC)cc43)c2C)C1=O` was tested. Which growth did it give?
The growth was 97.6% (inactive).

`CC(C)=CCC[C@H](C)c1ccc(C)c2c1OCN(CCO)C2` was tested. Which growth did it give?
The growth was 90.8% (inactive).

Which growth does the source give for `CCCCCCCCCCCCCCCCCC1=NCCCN1CCO` here?
Its growth is 106% (inactive).

Which growth does the source give for `CC1CCCC(CC(N)=O)CC1` (centres undefined) here?
The growth was 90.5% (inactive).

How did the growth turn out when `COc1cc(/C=C/C(=O)/C=C/c2cc(OC)c3c(c2OC)OCO3)c(OC)c2c1OCO2` was run?
The growth was 27.2% (inactive).

With `C/C(Cc1ccc(Cl)cc1)=C(/c1ccc(Cl)cc1)c1ccc(OCCN2CCCC2)cc1` as the molecule, how does the growth read?
Its growth is 54.7% (inactive).

How did the growth turn out when `CCN(CC)CC#CCOC(=O)[C@]1(C)CCC[C@]2(C)[C@H]3C[C@H]4C(C(C)C)=C[C@]3(CC[C@H]21)[C@@H]1C(=O)CCC(=O)[C@@H]14` was run?
Its growth is -36.3% (active).

For `Cc1nc2c(-c3cnc(N)nc3)nc(N3CCOCC3)nc2n1C(C)C`, which growth is on record?
Its growth is 10.8% (inactive).

How did the growth turn out when `CCOc1cccc(-c2nc(N)nc(Nc3ccccc3SSc3ccccc3Nc3nc(N)nc(-c4cccc(OCC)c4)n3)n2)c1` was run?
The growth was 8.5% (active).
